RE007 growth inh: less growth of the S. pombe RE007 Vpr strain. S. pombe RE007 Vpr strain, BacTiter-Glo ATP luminescence, 24 h. Potency, µM (top dose mostly 92.2 µM), inactives show at the top dose activity change, negative = less growth, actives largely listed as inhibitors. actives 0.21% (n = 360,000). AID 651644; active means well fitted falling curve with a large enough effect; inconclusive means small, poorly fitted or top-dose-only effect; inactive means no such curve, though single readings can be large or run the other way; further: nearly all actives have a fitted effect of over 50% in size
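Fission yeast strain RE007, carrying one chromosomally integrated HIV-1 vpr copy, was seeded at OD 0.01 in PMG+AL medium with 23 nL pinned compound. After 24 h at 30 °C and 99% humidity, viability was read by BacTiter-Glo luminescence.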
AMA1 RON2 block: disrupts binding of P. falciparum AMA1 to RON2 | AlphaScreen AMA1-biotinylated RON2 peptide binding | Potency, µM (titrated, usually from 58.2 µM), for the others: at the highest dose activity change, negative = inhibition, hits mostly inhibitors | actives 0.2% (n = 360,000) | AID 720542;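 further: 0% = vehicle wells and -100% = peptide control; nearly all actives have a fitted effect of over 45% in size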
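AMA1 (3D7) with his tag at 25 nM final met compounds first, then biotinylated RON2 peptide at 25 nM; detection used donor plus acceptor beads, 10 µg/mL apiece, read by AlphaScreen after 30 min at room temperature.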
Tb PYK inh: T. brucei pyruvate kinase inhibition. Q57TT1. TbPYK enzyme, Kinase-Glo Plus ATP luminescence, 45 min. Potency, µM (doses to about 76.8 µM), for inactives: at the highest dose activity, negative = inhibition, most hits filed as inhibitors. AID 624173. actives 0.12% (n = 410,000); further: nearly all actives have a fitted effect of over 50% in size
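Luminescent Kinase-Glo Plus end-point after 45 min room-temperature reaction of T. brucei pyruvate kinase started with 130 uM ADP (final). Buffer TEA 50 mM pH 7.2 with KCl, MgCl2, BSA, Tween-20; titration-based qHTS with fitted concentration-effect curves.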
LmPK inh: LmPK (Leishmania mexicana) enzyme inhibition | Q27686 | purified LmPK, Kinase-Glo ATP luminescence, 1 h | Potency, µM (highest dose often 57.5 µM), for the others: at the top dose activity change, negative = inhibition, usual class: inhibitors | actives 0.37% (n = 290,000)
Target sequence (Q27686 whole entry, looked up): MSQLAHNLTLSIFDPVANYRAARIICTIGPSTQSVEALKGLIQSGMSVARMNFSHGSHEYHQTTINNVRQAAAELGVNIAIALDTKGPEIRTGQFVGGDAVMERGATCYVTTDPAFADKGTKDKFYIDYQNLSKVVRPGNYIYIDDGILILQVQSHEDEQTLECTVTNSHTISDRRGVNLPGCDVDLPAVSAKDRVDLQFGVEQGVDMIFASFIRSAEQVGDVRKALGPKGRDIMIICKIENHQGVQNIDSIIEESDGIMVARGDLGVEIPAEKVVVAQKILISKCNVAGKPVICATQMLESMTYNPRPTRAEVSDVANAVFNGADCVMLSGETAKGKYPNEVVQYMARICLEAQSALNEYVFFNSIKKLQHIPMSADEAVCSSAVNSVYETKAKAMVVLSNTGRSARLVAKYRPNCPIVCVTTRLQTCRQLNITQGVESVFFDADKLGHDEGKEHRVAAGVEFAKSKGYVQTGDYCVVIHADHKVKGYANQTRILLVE
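Pyruvate kinase activity monitored as ATP production (luciferase luminescence). Conditions: 0.1 nM enzyme, 0.5 mM PEP, 0.1 mM ADP, 1 h, RT; normalized against uninhibited and no-enzyme wells.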
Active calls of the source: *; ? = inconclusive; . = no result given; [ ] = another dose, or the depositor's remark. A selection: hits, their analogues and other compounds. The true share with any hit is near 0.68%. Unless noted, the call rests on the fitted dose curve; in most records, active means well fitted curve in the direction sought with a large enough effect; inconclusive means small, poorly fitted or top-dose-only effect, or another doubt; inactive means no such curve, though single readings can be large; an effect the other way counts as inactive or inconclusive. Unless noted, on the % scale 0 is the no-effect control and ±100 the full control effect; potency means the concentration at half of the fitted maximal effect.

SMILES | RE007 growth inh | AMA1 RON2 block | Tb PYK inh | LmPK inh
CCCN1C=CC(=C2C(=O)c3ccccc3C2=O)C=C1 | ? | -4% | ? | 14µM*
Cc1ccc(C(=O)CCNc2ccccc2)o1 | 11µM* | 2% | 4% | -4%
O=Nc1c(O)n(Cc2ccc(Cl)cc2Cl)c2ccccc12 | 22µM* | 11% | -2% | -1%
COc1ccc(-c2cc(-c3n[nH]c(=S)n3-c3cc(OC)ccc3OC)[nH]n2)cc1 | 23% | 18% | ? | ?
Cc1oc(-c2nc3ccccc3n2C)cc1C(=O)c1ccccc1 | ? | 9% | 32µM* | 13µM*
Cc1csc(NC(=O)c2cccn2C)n1 | -27% | -9% | -24% | 18µM*
CCn1c(O)c(N=Nc2ccc3ccccc3n2)c2ccccc21 | 38% | 0% | -2% | -3%
O=c1cc(-c2ccccc2F)oc2ccccc12 | 63µM* | 17% | 2% | 1%
O=C1CC(SCc2nc3ccccc3[nH]2)C(=O)N1c1cccc(F)c1 (stereo not given) | 32µM* | 25% | -7% | 2%
Cc1ccc2sc(N(CCCN(C)C)C(=O)c3ccc(Br)s3)nc2c1C | 2% | 25µM* | 0% | 16%
CN(C)C(=O)N1CCC(C(=O)NCc2ccc(F)cc2)CC1 | -2% | 0% | 3% | 7%
CN1C(=O)C(=Cc2ccc(Sc3ccccc3)o2)C(=O)N(C)C1=O | 0% | -1% | -15% | -20%
Clc1ccc(-c2nc(-c3ccccn3)no2)cc1Cl | -18% | 6% | 2% | ?
COc1ccc(C(=O)Nc2ccc(N3CCCC3)cc2)cc1OC | -5% | -18% | ? | ?
COc1ccccc1/C=N/NC(=O)c1cccc2ccccc12 | 1% | -10% | -18% | 2%
COc1cccc(/C=C2\CCc3ccccc3C2=O)c1 | . | 4% | ? | 16µM*
O=[N+]([O-])c1ccccc1-c1nc(-c2ccc(Br)o2)no1 | -28% | 25µM* | -11% | 2%
O=C(O)C1Nc2c(O)cc(Cl)c([N+](=O)[O-])c2C2C=CCC12 (stereo not given) | 5% | 2.2µM* | -26% | ?
COC(=O)c1sccc1NC(=O)Nc1cccc(OC)c1 | 32µM* | 1% | -22% | -17%
O=C(O)c1cccc2c1C(=O)c1ccccc1-2 | 1% | 0% | 1% | 4%
CCOC(=O)/C=C(\C)Sc1cc(=O)oc2ccccc12 | 23% | -15% | 0% | 1%
CN(C)c1ccc(-c2nc3ccccc3n2C)cc1 | ? | -13% | ? | 13µM*
O=C(O)Cc1ccc2sc(-c3ccccc3)nc2c1 | 5% | 0% | ? | ?
CCCN1C(=O)/C(=C2/C=Cc3ccccc3N2CC)SC1=S | -12% | 3.2µM* | -11% | -17%
Cc1ccc(CNC(=O)CSc2ccc(-c3ccccn3)nn2)cc1 | 1% | ? | -10% | 0%
SMILES | RE007 growth inh | AMA1 RON2 block | Tb PYK inh | LmPK inh
CCN(CC)c1ccc(/C=N/OCC(=O)N2CCCc3ccccc32)cc1 | 3% | 28µM* | 1% | 3%
COC/C=C/C1=CC2=CC(=O)C(C)(OC(=O)c3cnc4ccccc4n3)C(=O)C2=CN1c1cccc(C#N)c1 (stereo not given) | . | . | . | 0%[11.5 µM]
CN(C)c1ccc(/C=C/c2cccc[n+]2[O-])cc1 | -3% | -7% | -18% | -2%
CSc1nnc(-c2ccccc2)o1 | -12% | -5% | -4% | -1%
Fc1ccc(-c2c[nH]c(=S)n2Cc2ccccc2)cc1 | 25% | 50% | ? | 3.5µM*
CC(=NNC(=S)N1CCN(c2ccccn2)CC1)c1nccs1 | 35µM* | -60% | ? | .
CCN1/C(=C2\C(=O)N(C)C(=S)N2C)C=Cc2ccccc21 | -24% | ? | ? | ?
COc1ccc(-c2cc3nc4n(c(=O)c3s2)CCCCC4)cc1 | -7% | -4% | 2% | 5%
Cc1ccc(S(=O)(=O)N(C)C[C@H]2OCCCC[C@@H](C)Oc3ccc(N(C)C)cc3C(=O)N([C@H](C)CO)C[C@@H]2C)cc1 | 3% | -13% | 7.9µM* | .
CCc1ccc(NC(=O)CSc2nnc(CNC(=O)c3c(F)cccc3Cl)o2)cc1 | 2% | 2% | 4% | -4%
Cc1ccc(C(=O)CCNc2ccc(Br)cc2)o1 | -29% | -10% | 1% | -3%
Cn1c(=O)c2c(c3ccccc31)OC(=O)CC2c1cccc(Cl)c1 (stereo not given) | . | . | 2% | .
Cc1ccc(NC2=C/C(=N/S(=O)(=O)c3cccs3)c3ccccc3C2=O)cc1C | . | -15% | -14% | -20%
CN(C)CCC(=O)c1ccc2c(c1)OCO2 | 11µM* | 4% | -12% | 1%
Cc1cc(C)n2c(=S)[nH]nc2n1 | 5% | 28% | 10µM* | 1%
O=C(Nc1cccc(Br)c1)c1cc2ccccc2o1 | ? | 2% | -2% | ?
Oc1c(CN2CCCCC2)cc(COCc2ccccc2)c2cccnc12 | ? | -61% | -9% | 6%
COc1cc(-c2coc3c(C(=O)NCc4ccc(N(C)C)cc4)cccc23)ccc1O | -18% | 32µM* | -7% | .
COC(=O)c1nc(N)sc1-c1ccccc1 | 20% | 15% | -1% | 4%
COC(=O)Cc1ccc2sc(-c3ccccc3)nc2c1 | ? | 9% | ? | 14µM*
O=c1[nH]c(=S)[nH]c2c1C(c1ccc(Br)cc1)c1c([nH]c(=S)[nH]c1=O)O2 | 4% | 35µM* | ? | 0%
CCSc1nnc(NC(=O)c2ccccn2)s1 | 11µM* | -6% | -12% | ?
Cc1ccc(S(=O)(=O)N/N=C\c2ccccc2OCc2ccccc2)cc1 | -18% | -7% | -11% | 0%
N/C(=N\OC(=O)c1ccc(Cl)cc1Cl)c1ccc(Cl)cc1 | ? | 10% | 3% | -13%
CCCCCCc1ccc(OCC(=O)O)cc1OCC(=O)O | 15% | -16% | -1% | 0%
COC(=O)C(CC(=O)c1ccc(Br)cc1)n1nc(C)cc1C (stereo not given) | 28µM* | -2% | ? | -7%
COc1cc(S(=O)(=O)NC2CCCC2)ccc1-n1cnnn1 | 5% | 6% | 1% | -2%
Cc1ccccc1CNC(=O)c1ccc2c(c1)c(C)c(C)n2C | . | . | -6%[15.4 µM] | .
COc1cccc(CSc2nc3ccncc3[nH]2)c1 | ? | 4% | -5% | 25µM*
CC(C)OCCCNC(=O)CN1C(=O)CSc2ccc(S(=O)(=O)N3CCCCC3)cc21 | 4% | 10% | 4% | 0%
